From PubChem BioAssay
This is a sample that favours compounds with a hit; in the whole collection about 2% have one here.
FUS suppressor: suppressors of FUS proteinopathy in yeast; 390,000 compounds, 0.24% hits; Potency, µM (highest dose often 76.6 µM), actives largely listed as activators; AID 1347120; S. cerevisiae FUS-expressing, growth rescue, OD600, 24 h; also: nearly all actives have a fitted effect of over 55% in size
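Absorbance at 600 nm, taken 24hr after compound addition, measured rescue of FUS-yeast growth at 30C. Induction used 2% galactose with seeding at OD 0.005. Controls: CP55940 from 92uM final, DMSO only.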
aSyn yeast inh: alpha-synuclein toxicity inhibition in yeast; Yeast expressing alpha-synuclein, growth rescue, BacTiter-Glo, 24 h; Potency, µM (titrated, usually from 46.1 µM), actives largely listed as activators; 370,000 compounds, 0.14% hits; also: nearly all actives have a fitted effect of over 65% in size
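Rescue of yeast growth: cells expressing toxic alpha-synuclein, induced in galactose at OD600 0.02, incubated with compound 24 h at 30 C. ATP luminescence quantified growth; inhibitors of toxicity appear as activators.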
Glioma ERSR ind: inducers of ER stress response in human glioma cells. 420,000 compounds, 0.02% hits. AID 602332. Potency, µM, most hits filed as activators. U87-MG GRP78 promoter luciferase reporter, 16 h; also: series mostly up to about 76 µM; nearly all actives have a fitted effect of over 35% in size
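Stably transfected U87-MG human glioma cells carrying a GRP78-based luminescent sensor were seeded at 1000 cells/well, pin-dosed with compounds and incubated 16 h. Luciferase reagent was then added, and end-point luminescence was read after 10 min at room temperature.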
MBNL1 CUG block: inhibitors of human MBNL1 binding to CUG repeat RNA | Q9NR56 | TR-FRET MBNL1-His/biotin-(CUG)12 binding, 665/545 ratio | Potency, µM (highest dose often 57.5 µM), hits mostly inhibitors | 280,000 compounds, 0.036% hits | AID 2675; active = well fitted inhibition curve with a large enough effect in the signal ratio, with a control signal flat, not every such curve was filed as active; inconclusive = small, poorly fitted or top-dose-only effect, or effect the other way, or a change in a side signal; inactive = no such curve, though single readings can be large or run the other way; the % refers to the signal ratio
Target sequence (Q9NR56 whole entry, looked up): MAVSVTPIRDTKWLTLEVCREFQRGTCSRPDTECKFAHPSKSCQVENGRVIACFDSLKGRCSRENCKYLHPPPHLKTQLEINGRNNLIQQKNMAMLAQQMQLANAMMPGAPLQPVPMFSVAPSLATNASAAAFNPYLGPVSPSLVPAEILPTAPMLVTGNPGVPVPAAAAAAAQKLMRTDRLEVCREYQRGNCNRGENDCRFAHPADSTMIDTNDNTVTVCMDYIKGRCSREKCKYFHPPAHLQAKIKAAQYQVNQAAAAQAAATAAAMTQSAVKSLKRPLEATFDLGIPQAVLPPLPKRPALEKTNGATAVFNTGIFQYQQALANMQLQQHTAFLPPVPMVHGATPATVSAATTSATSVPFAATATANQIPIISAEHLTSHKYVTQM
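TR-FRET readout: Ex 340 nm, 665/545 nm emission ratio, normalized to buffer-only (basal) and MBNL1-(CUG)12 controls. Complex of MBNL1-His with Biotin-(CUG)12, compounds 92 nM–58 uM, incubated 60 min at room temperature.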
TDP43 rescue: TDP-43 toxicity inhibition in yeast; TDP-43 expressing yeast growth rescue, BacTiter-Glo, 24 h; Potency, µM (highest dose often 46.1 µM), actives largely listed as activators; 410,000 compounds, 1.8% hits; also: nearly all actives have a fitted effect of over 50% in size
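Readout is BacTiter-Glo luminescence of cell growth, so inhibitors register as activators. TDP-43-expressing yeast at OD600=0.02 in galactose medium, after raffinose pregrowth to mid-log, were incubated with compound for 24 hr at 30 deg C.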
Abeta yeast res: A-beta toxicity reversal in yeast; Potency, µM (highest dose often 46.1 µM), hits mostly activators; yeast expressing A-beta42, growth rescue, OD600, 48 h; response scale: 0% DMSO, 100% iron-clioquinol control; 410,000 compounds, 0.063% hits; AID 1347071; also: nearly all actives have a fitted effect of over 55% in size
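Growth rescue measured by 600 nm absorbance after 48 h yeast culture at 30 C with compound. Values normalized between DMSO and an equimolar ferric chloride plus clioquinol control.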
A number is an active result; . = inactive; ? = inconclusive; / = not tested or not shown; [ ] = dose if it differs, or a comment. Unless noted, calls follow the shape of the dose curve; as a rule, active = well fitted curve in the direction sought with a large enough effect; inconclusive = small, poorly fitted or top-dose-only effect, or another doubt; inactive = no such curve, though single readings can be large; an effect the other way counts as inactive or inconclusive.

SMILES | FUS suppressor | aSyn yeast inh | Glioma ERSR ind | MBNL1 CUG block | TDP43 rescue | Abeta yeast res
CCOC1=C2CN(S(=O)(=O)c3ccc(C)cc3)[C@H](c3cccc4ccccc34)C[C@H]2[C@H]2C(=O)N(c3ccccc3)C(=O)[C@H]2C1 | . | 14µM | . | / | . | .
COc1ccc(-c2cc(-c3ccccc3)nc3ncnn23)cc1 | . | . | . | . | 14.1µM | .
CC(C)CCn1c(CN2CCN(c3cccc(Cl)c3)CC2)nc2c1c(=O)n(C)c(=O)n2C | . | . | . | . | 15.8µM | .
OC(c1cccnc1)c1ccc2c(c1)CN(Cc1cccc3c1OCO3)CCO2 (configuration not stated) | / | / | . | / | / | /
S=c1[nH]c2ccccc2n2c(=S)[nH]nc12 | . | . | . | ? | ? | .
CCCc1cc(C(=O)Nc2ccc(C(=O)c3ccccc3)cc2)n(C)n1 | . | . | . | . | 25µM | .
Cc1cccc(C(=O)NC(=S)NNC(=O)c2ccccc2Cl)c1 | / | 10µM | ? | . | . | ?
Cc1ccc(O)c(C(=O)/C=C/c2ccc3c(c2)OCCCO3)c1 | . | . | ? | . | 14µM | .
COc1ccc(OC)c(NC(=O)CSC2=Nc3ccccc3C3=NC(CC(=O)NCc4ccco4)C(=O)N23)c1 (configuration not stated) | . | / | . | / | . | .
Oc1ccccc1CNc1cccc2cccnc12 | . | . | . | . | 14µM | .
Cc1ccnc(Sc2ncccc2[N+](=O)[O-])n1 | . | . | . | ? | . | .
N#C/C(=C\c1ccc(Cl)cc1)C(=O)Nc1cccnc1 | . | . | . | / | .[1.82 µM] | 13µM
S=C(NCc1cccc(Cl)c1)OC1CCC12CCC(c1ccccc1)CC2 (configuration not stated) | . | / | / | / | / | /
CC(=O)c1ccc(OCC(=O)N2CCCCC2)cc1 | / | / | . | / | / | /
N#Cc1ccc(Cn2ccc3ccc(-c4ccc5ccn(C(=O)c6ccccc6)c5c4)cc32)cc1 | . | / | / | / | / | /
O=[N+]([O-])c1ccccc1SNc1ccccc1 | . | . | . | / | 13µM | .
O=C(Cn1nnc(-c2ccc(N3CCOCC3)cc2)n1)c1ccc(F)cc1 | . | / | / | / | / | /
O=C(NCC1CCOCC1)c1cccc2c(-c3cccnc3)coc12 | . | . | . | / | . | .
COc1ccc(OC)c(C(=O)Nc2c(O)ccc3ccccc23)c1 | ? | . | . | / | 11µM | .
Brc1c(-c2ccccc2)nc2n1Cc1ccccc1-2 | . | ? | . | . | 13µM | .
S=C(N/N=C/c1ccco1)NC1CC2CCC1C2 (configuration not stated) | . | . | . | . | 14µM | ?
COC(=O)[C@]12C[C@H](CC(=O)N3CCN(C(=O)C4CC4)CC3)C(=O)N(Cc3cccc4ccccc34)C1=C[C@H](C(C)(C)C)O[C@@H]2C | . | / | / | / | / | /
Cc1ccc(C)c2c1cc(C)c1nnc(SCC(=O)c3cccs3)n12 | . | . | . | . | 22.4µM | .
CN(CC1COCCO1)C(=O)c1cnn(-c2ncc3c(n2)-c2ccccc2CC3)c1C1CC1 (configuration not stated) | / | / | . | / | / | /
O=S(=O)(/C=C/c1ccccc1)NCc1ccccc1Cl | . | . | . | / | 11.2µM | .
SMILES | FUS suppressor | aSyn yeast inh | Glioma ERSR ind | MBNL1 CUG block | TDP43 rescue | Abeta yeast res
Clc1ccc(OCc2nn3c(C4CCCCC4)nnc3s2)cc1 | ? | . | . | . | 20µM | .
CC(C)Cc1nc(N2CCN(C(=O)c3ccccc3)CC2)c(C#N)c2c1CCC2 | ? | . | . | . | 25.1µM | .
O=C1CCC2(CCC(c3ccccc3)CC2)N1CCCO (configuration not stated) | . | / | / | / | / | /
COc1ccc(NC(=O)C2(C)CCN2Cc2ccccc2OC(F)F)cc1OC (configuration not stated) | . | . | . | / | . | .
Cc1ccc2oc(/N=C(\N)NC(=O)C(C)(C)C)nc2c1 | . | . | . | / | . | .
CCC(C)NC(=O)CSc1c2c(nc3cc(Cl)ccc13)CCCC2 (configuration not stated) | . | / | . | / | . | .
CCN(CC)c1ncnc2scc(C3COc4ccccc4O3)c12 (configuration not stated) | . | . | . | . | 17.8µM | .
CC(=O)c1ccc(NC(=O)NC2CCCCN(Cc3cccc(Cl)c3)C2=O)cc1 (configuration not stated) | . | / | / | / | / | /
COc1cccc(CNC(=S)Nc2cccc(Cl)c2C)c1 | . | . | . | . | 17.8µM | ?
COC(=O)N1C(=O)[C@@](c2ccccc2)(C2CCCCC2)N1C(=O)OC | . | . | . | . | 17.8µM | .
O=C(CN1CCCc2ccccc21)NCCc1ccc(Cl)cc1 | . | . | . | . | 14µM | .
CSc1nn(Cc2ccc(Br)cc2)c(N(C(C)=O)C(C)=O)c1S(=O)(=O)c1ccccc1 | . | / | . | / | 35µM | .
Nc1cccc(/C=C/c2ccnc3ccccc23)c1 | / | / | . | / | / | /
CCC(C)(C)c1ccc(OCCCC[n+]2ccccc2)c(C(C)(C)CC)c1 | . | . | . | . | 14µM | .
COc1ccc(N2C(=O)CC(SCC(=O)O)C2=O)cc1 (configuration not stated) | . | . | . | . | . | .
O/N=C(\c1ccc(Cl)cc1)c1ncc(C(F)(F)F)cc1Cl | . | . | . | . | 12.6µM | .
O=C(CCc1ccccc1)NNc1cc(N2CCCCC2)nc(N2CCCCC2)n1 | . | . | . | . | 3.16µM | .
COc1ccccc1NC(=O)CSc1nnc(-c2ccccc2C)o1 | . | / | / | / | 20µM | .
O=C(NCc1cccc(Br)c1)c1cc(-c2ccccc2)nn1CC1CC(c2cccc([N+](=O)[O-])c2)=NO1 (configuration not stated) | 31.6µM | . | . | / | . | .
Clc1ccccc1N1CCN(Cc2c[nH]c3ccccc23)CC1 | . | . | . | / | . | ?
Cc1cc(/C=C2\SC(=S)NC2=O)c(C)n1-c1cccc(O)c1 | . | . | . | / | . | .
Cc1ccc(OCc2nc(-c3ccccn3)n[nH]2)cc1 | . | ? | . | . | 13µM | ?
COC(=O)c1cc(CNC(=O)c2cnsn2)cc(NC(=O)c2ccccc2OC)c1 | / | / | . | / | / | /
CN(C)c1nc(SCCOC(=O)Nc2ccccc2)nc(N(C)C)n1 | / | . | . | . | 3.16µM | .
Cc1ccc(S(=O)(=O)c2nnn3c2nc(N2CCC(C(N)=O)CC2)c2cc(Cl)ccc23)cc1C | 25µM | / | . | / | . | .
